Consider 36 sequences from paper PMC3820963, “The RNA Binding Protein RBM38 (RNPC1) Regulates Splicing during Late Erythroid Differentiation”.

The test concerns the target T1, Rbm38-FF (Mus musculus, UniProt Q62176 1-237).
T1 sequence: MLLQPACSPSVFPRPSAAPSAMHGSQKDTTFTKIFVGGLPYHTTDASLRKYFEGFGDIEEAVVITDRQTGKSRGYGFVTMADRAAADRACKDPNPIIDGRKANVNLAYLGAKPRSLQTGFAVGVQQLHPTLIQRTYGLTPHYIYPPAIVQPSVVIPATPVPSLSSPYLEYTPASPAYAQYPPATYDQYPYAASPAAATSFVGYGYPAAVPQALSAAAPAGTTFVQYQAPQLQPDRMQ
Nature of the test: SELEX-Seq; 16 mM HEPES pH 7.9, 150 mM KCl, 2 mM MgCl2, 60 uM EDTA, 1 mM DTT, 6% glycerol, 0.01 ug/uL heparin, 0.15 mM PMSF, 0.2 U/uL SUPERase-In, room temperature, 30 min; high values mean tight binding. The following applies: protein: recombinant; tags: C-terminal 2xFLAG with TEV remnant (SBP removed by TEV cleavage); ssRNA.
GUGCGUG: the binding signal was 0.0063 fraction of reads.
For UGUGUGG the value was 0.00894 fraction of reads; for CGGUGUG, 0.00653 fraction of reads.
For the sequence UUGUGUG, the binding signal is 0.00989 fraction of reads.
With CGUGUGU, the binding signal was 0.01 fraction of reads.
With UGUGUUU the figure was 0.00792 fraction of reads.
In the case of GGCGUGU, the binding signal was 0.00692 fraction of reads.
Consider UGGUGUG, for which the binding signal is 0.00917 fraction of reads.
UUUGUGU: the binding signal was 0.00629 fraction of reads.
Take GUGUGUU: the binding signal was 0.0136 fraction of reads.
For the sequence CAGUGUG, the binding signal is 0.00615 fraction of reads.
With GUUGUGU the figure was 0.00961 fraction of reads.
With UGUGUGU the figure was 0.0159 fraction of reads.
Take GUGUGUA: the binding signal was 0.00612 fraction of reads.
With GUGUUUG the figure was 0.00702 fraction of reads; with GUGUGUG, 0.016 fraction of reads.
For GUGUGCG the value was 0.00564 fraction of reads.
With GCGUGUG the figure was 0.00853 fraction of reads; with GGGUGUG, 0.0067 fraction of reads; with UGUGGUG, 0.00628 fraction of reads.
Take GUGUUGU: the binding signal is 0.00863 fraction of reads.
Regarding UGUGUUG, the binding signal was 0.00826 fraction of reads.
For the sequence GGUGUGG, the binding signal is 0.00694 fraction of reads.
For GUGGUGU the value was 0.00782 fraction of reads; for AUGUGUG, 0.00771 fraction of reads; for UGUUGUG, 0.00859 fraction of reads.
With AGUGUGU the figure was 0.0103 fraction of reads.
For GUUUGUG the value was 0.00579 fraction of reads; for GUGUGGG, 0.00755 fraction of reads.
As for UGCGUGU, the binding signal was 0.00637 fraction of reads.
With GUGUGUC the figure was 0.00739 fraction of reads.
For UUGUGUU the value was 0.00601 fraction of reads; for GUGUGGU, 0.00929 fraction of reads.
As for GGUGUGU, the binding signal was 0.0109 fraction of reads.
For GAGUGUG the value was 0.00663 fraction of reads.
On to UGUGUGC, for which the binding signal is 0.00732 fraction of reads.
